# AID inh: Primary qHTS assay for inhibitors of Activation Induced Cytidine Deaminase (AID): AID signal | Potency, µM (titrated, usually from 115 µM), most hits filed as inhibitors | AID deamination FRET fluorescence, UDG-coupled, 4 h | Single-stranded DNA cytosine deaminase (Homo sapiens), Q9GZX7 | hit rate 0.32% among 91,000 | AID 1347428, 2020; note: nearly all actives have a fitted effect of over 25% in size
# Target sequence (Q9GZX7 whole entry, looked up): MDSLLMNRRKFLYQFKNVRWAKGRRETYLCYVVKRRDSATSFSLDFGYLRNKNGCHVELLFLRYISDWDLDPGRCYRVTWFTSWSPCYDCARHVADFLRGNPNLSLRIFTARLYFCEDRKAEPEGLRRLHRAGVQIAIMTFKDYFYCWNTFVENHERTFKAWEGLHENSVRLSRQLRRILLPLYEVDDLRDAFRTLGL
# UDG counter: Primary qHTS assay for inhibitors of Activation Induced Cytidine Deaminase (AID): UDG Counterscreen signal | Uracil-DNA glycosylase | FRET deamination/UDG coupled assay, UDG read, 4 h | Potency, µM (doses to about 115 µM), for inactives: top-dose activity change, negative = inhibition, most hits filed as inhibitors | hit rate 0.14% among 91,000; note: nearly all actives have a fitted effect of over 65% in size
# Active calls of the source: *; i = inactive; u = inconclusive. Hits are enriched below; roughly 0.4% of the tested compounds scored in any of these assays. Calls come from the whole dose curve; as a rule, active = well fitted curve in the direction sought with a large enough effect; inconclusive = small, poorly fitted or top-dose-only effect, or another doubt; inactive = no such curve, though single readings can be large; an effect the other way counts as inactive or inconclusive. % is set by controls: 0 for no effect and ±100 for the full control effect; potency is the fitted concentration of half-maximal effect.
SMILES,AID inh,UDG counter
COc1ccc2c(c1)c(C(=O)OC(C)C(=O)NC(C)(C)C)c(C)n2C1CC1 (stereo not given),i,-6%
COc1ccc2c(c[n+](C)c3c4cc5c(cc4ccc23)OCO5)c1OC,40µM*,-18%
CC1C(c2ccc(F)cc2)=[N+]([O-])C(C)(C(=O)c2ccccc2)N1O (stereo not given),i,5%
COc1ccc(-n2c(/C=C\c3ccccc3F)nc3ccccc3c2=O)c(OC)c1,u,79µM*
CCOc1ccc(CNCCc2c[nH]c3ccccc23)cc1OC,i,-5%
NC(Cc1cc(O)c(O)cc1O)C(=O)O (stereo not given),14µM*,-2%
NC(=O)C1CCN(C(=O)c2cn(Cc3ccccc3)c3ccccc23)CC1,i,-4%
CCCNC(=O)c1cn(Cc2ccccc2)c2ccccc12,i,-3%
CN1CC[C@@]2(C)c3cc(O)ccc3N(C)C12 (stereo not given in full),11µM*,-4%
CC(=O)c1c(C)[nH]c(C(=O)C(C)NC(C)c2ccc(Cl)cc2Cl)c1C (stereo not given),i,8%
Cc1cccc(/C=C/c2nc3ccccc3c(=O)n2-c2cccc(O)c2)c1,i,1%
CN(N=O)c1cc(O)ccc1O,28µM*,-19%
CCCCC12CN3CC(C)(CN(C1)C3c1ccccn1)C2=O (stereo not given),i,2%
COc1ccccc1-n1c(/C=C/c2ccccc2)nc2ccccc2c1=O,i,0%
CN(C)c1ccc(-[n+]2ccc(-c3cc[n+](-c4ccc(N(C)C)cc4)cc3)cc2)cc1,u,-20%
CC12CNCC(C)(CNC1)C2=O,u,50µM*
Cc1cccc(C(=O)N2CCC(=O)CC2)c1,i,-9%
CCOC(=O)c1c(C)n(C2CCCC2)c2ccc(O)cc12,i,0%

# Assay outcomes: PubChem, National Center for Advancing Translational Sciences (NCATS)
